Experimental data published in the supplement of paper PMC3616981.
± gives the standard deviation of the averaged measurements.

Compound: CC(C)c1cccc(C(C)C)c1N1C(=O)c2ccc(O)cc2C1=O
Test: BioMAP readout fold decrease vs vehicle (vehicle/treated); higher = stronger decrease of the readout vs vehicle (values <1 mean increase)
Experimental: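 BioSeek BioMAP human primary cell (co-)culture systems (3C, 4H, LPS, SAg, BE3C, CASM3C, hDFCGF, KF3CT) treated with 5HPP-33 at 1.48, 4.44, 13.3 and 40 µM. Read-outs are protein levels by ELISA, proliferation and SRB total protein. Duplicate rows per assay are averaged as replicates. Tested in ToxCast Phase II for this study; exposure time not stated.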
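Note: Co-cultures of keratinocytes, bronchial epithelial and smooth muscle cells, fibroblasts, HUVECs and PBMCs under stimuli like LPS, TNF-α, IFN-γ, IL-1β, TGF-β or EGF, SRB reflecting cytotoxicity.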

Row | Target | BioMAP readout fold decrease (1.48 µM) | BioMAP readout fold decrease (4.44 µM) | BioMAP readout fold decrease (13.3 µM) | BioMAP readout fold decrease (40 µM)
1 | 4H_VCAM1 | 0.977 ± 0.017 | 0.978 ± 0.044 | 1.06 ± 0.018 | 2.2 ± 0.07
2 | LPS_IL8 | 1.07 ± 0.0052 | 0.942 ± 0.0096 | 0.805 ± 0.015 | 1.02 ± 0.053
3 | 4H_Pselectin | 0.965 ± 0.074 | 1.09 ± 0.095 | 1.56 ± 0.019 | 1.75 ± 0.032
4 | LPS_MCP1 | 1.03 ± 0.028 | 1.01 ± 0.012 | 1.02 ± 0.016 | 2.69 ± 0.19
5 | hDFCGF_MCSF | 1.03 ± 0.01 | 0.98 ± 0.05 | 1.21 ± 0.024 | 2.01 ± 0.16
6 | BE3C_hLADR | 0.985 ± 0.037 | 1.17 ± 0.015 | 1.72 ± 0.043 | 2.97 ± 0.053
7 | CASM3C_uPAR | 1.15 ± 0.1 | 1.21 ± 0.037 | 1.29 ± 0.05 | 2.6 ± 0.26
8 | 4H_Eotaxin3 | 0.9561 ± 0.0065 | 0.875 ± 0.022 | 1.02 ± 0.032 | 4.62 ± 0.098
9 | 3C_Thrombomodulin | 1.06 ± 0.032 | 0.9983 ± 0.0097 | 0.939 ± 0.01 | 0.984 ± 0.054
10 | 3C_MCP1 | 1.04 ± 0.015 | 0.986 ± 0.0064 | 0.8619 ± 0.0073 | 0.919 ± 0.018
